Records with an inconclusive call do not appear. Where a call stands in place of a potency, no number is given. The source made the active and inactive calls. Unless noted, calls come from the whole dose curve; as a rule, active = well fitted curve in the direction sought with a large enough effect; inconclusive = small, poorly fitted or top-dose-only effect, or another doubt; inactive = no such curve, though single readings can be large; an effect the other way counts as inactive or inconclusive.

Assay [1] addresses Ubiquitin carboxyl-terminal hydrolase 1 (Homo sapiens) (UniProt O94782). The experiment in a line: Inhibitors of USP1/UAF1: Pilot qHTS (AID 504865). Note: nearly all actives have a fitted effect of over 35% in size. Note: potency is the fitted concentration of half-maximal effect. Summed up: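 Kinetic fluorescence assay: 1nM USP1/UAF1, 15 min compound preincubation, then 150nM Ub-Rho; 480/540 nm.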
Assay [2] deals with Thyrotropin-releasing hormone receptor (Homo sapiens) (UniProt P34981). In words: qHTS for Small Molecule Agonists and Allosteric Enhancers of Human TRH Receptor: Validation Screen for Agonists (AID 493127;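 active = calcium activation more than 3 SD above the typical response in the agonist read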). Conditions: TRH receptor agonist cell assay; at 2 µM; stronger effect = higher value. Summed up:
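TRHR cells loaded with fluo-8 calcium dye; FDSS kinetic fluorescence (Ex 480/Em 530) read at 1 s/cycle after 23 nL compound addition. Agonist-mode calcium response recorded before the 10 nM TRH (EC20) addition.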
(Quantitative high-throughput screening tests each substance at several concentrations.)

Assay [3] has as its target Galactokinase (Homo sapiens) (UniProt P51570). In words: qHTS Validation Assay for Inhibitors of Human Galactokinase (GALK) (AID 493189). Summed up:
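Compounds were pin-transferred into ATP buffer, then GALK-galactose mix was added (final 5 nM enzyme, 100 uM galactose, 35 uM ATP). After 1 h at room temperature, remaining ATP was measured luminescently.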

Assay [4] can be described thus: Validation screen for small molecules that induce DNA re-replication in SW480 colon adenocarcinoma cells (AID 504364). Summed up: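 SW480 cells (250/well) exposed 48 h at 37 C, 5% CO2, then Hoechst-stained 40 min. Nuclear DNA content imaged by fluorescence scanning (405 nm excitation, 500-530 nm emission); re-replication scored as increased nuclei with elevated intensity.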

Assay [5] is described as follows: Nrf2 qHTS screen for inhibitors: Validation (AID 493153; active = well fitted inhibition curve with a large enough effect in the main read-out, with a control signal flat, not every such curve was filed as active; note: potency is the fitted concentration of half-maximal effect). Conditions: Potency: luciferase luminescence; viability change: measured here: cytotoxicity max response. Summed up:
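A549 cells carrying ARE-firefly luciferase reporter, 5000 cells/well in 5% FBS OPTI-MEM, treated with compound over a concentration series for 18-24 h at 37 C. Luciferase luminescence gave Nrf2 activity; CellTiter-Fluor fluorescence gave viability.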

Assay [6] in a line: qHTS for Inhibitors of Cell Surface uPA Generation: Validation Assay (AID 493164). Summed up:
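RAW 264.7 cells (4000/well) were plated overnight, then exposed for 18 h at 37 C, 5% CO2 to compounds in a 7-point 1:5 titration (2.45 nM–38.3 uM final). Intracellular ATP was read by ATP-Lite luminescence.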

Assay [7] concerns the target Peptidyl-prolyl cis-trans isomerase NIMA-interacting 1 (Homo sapiens) (UniProt Q13526). In words: qHTS Validation Assay to Find Inhibitors of Pin1 (AID 504536; active = well fitted inhibition curve with a large enough effect in the polarisation, with a control signal flat, not every such curve was filed as active; the % refers to the polarisation). Summed up:
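Fluorescence polarization competition: compounds (titration) displace HiFluor-488-labeled Pin1-1b peptide from Pin1 (0.3 uM final) in pH 7.5 HEPES buffer with DTT, 10 min at room temperature; %Activity normalized to no-enzyme wells, curves fitted.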

Assay [8] has as its target Phosphoglycerate kinase, glycosomal (Trypanosoma brucei brucei) (UniProt P07378). In words: qHTS Validation Assay to Find Inhibitors of Phosphoglycerate Kinase (AID 504547). The essentials:
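Substrate/PGK mix plus compound; reaction started with GAPDH (100nM final) to form 1,3-BPG; 60 min RT; Kinase-Glo Plus 10 min; luminescence. TEA 100mM pH 7.6, MgCl2 5mM, Tween-20 0.01%.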

Assay [9] has as its target phosphoglycerate mutase (Leishmania major) (UniProt Q4Q090). In words: qHTS Validation Assay to Find Inhibitors of Phosphoglycerate Mutase (AID 504548). Note: series mostly up to about 58 µM. Summed up:
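Luminescent end-point read-out via Kinase-GloPlus after a 10-minute development. Reaction: 1.25nM Leishmania major PGAM with substrate and compound, 45 minutes at room temperature in TEA buffer (pH 7.6) with MgCl2 and Tween-20.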

A short description of assay [10]: qHTS for Inhibitors of ATXN expression: Validation of Cytotoxic Assay (AID 588349). Summed up:
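HEK293 cells treated with titrated compound for 72 hr at 37 degrees C; viability read as intracellular ATP by CellTiter Glo luminescence.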

Ubiquitin carboxyl-terminal hydrolase 1 (Homo sapiens), sequence (O94782 whole entry, looked up): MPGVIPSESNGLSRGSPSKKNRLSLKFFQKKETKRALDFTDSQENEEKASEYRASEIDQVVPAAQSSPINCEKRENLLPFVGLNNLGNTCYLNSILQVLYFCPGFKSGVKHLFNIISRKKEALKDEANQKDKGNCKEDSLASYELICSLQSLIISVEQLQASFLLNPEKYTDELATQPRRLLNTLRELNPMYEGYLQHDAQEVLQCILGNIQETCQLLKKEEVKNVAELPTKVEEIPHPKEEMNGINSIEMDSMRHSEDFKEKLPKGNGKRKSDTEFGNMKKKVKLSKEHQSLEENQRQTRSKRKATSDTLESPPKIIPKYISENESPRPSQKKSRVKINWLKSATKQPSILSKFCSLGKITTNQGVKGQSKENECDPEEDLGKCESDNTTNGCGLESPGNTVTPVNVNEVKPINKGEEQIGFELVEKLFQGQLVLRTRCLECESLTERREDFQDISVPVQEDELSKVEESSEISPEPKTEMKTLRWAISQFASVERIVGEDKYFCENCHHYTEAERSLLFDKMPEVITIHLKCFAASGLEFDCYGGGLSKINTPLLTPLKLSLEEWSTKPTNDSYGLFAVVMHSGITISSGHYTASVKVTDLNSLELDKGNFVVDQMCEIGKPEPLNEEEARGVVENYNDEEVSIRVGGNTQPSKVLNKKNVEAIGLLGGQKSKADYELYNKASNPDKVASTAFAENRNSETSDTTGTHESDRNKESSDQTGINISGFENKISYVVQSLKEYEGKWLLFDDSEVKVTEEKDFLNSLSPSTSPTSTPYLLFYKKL
Thyrotropin-releasing hormone receptor (Homo sapiens), sequence (P34981 whole entry, looked up): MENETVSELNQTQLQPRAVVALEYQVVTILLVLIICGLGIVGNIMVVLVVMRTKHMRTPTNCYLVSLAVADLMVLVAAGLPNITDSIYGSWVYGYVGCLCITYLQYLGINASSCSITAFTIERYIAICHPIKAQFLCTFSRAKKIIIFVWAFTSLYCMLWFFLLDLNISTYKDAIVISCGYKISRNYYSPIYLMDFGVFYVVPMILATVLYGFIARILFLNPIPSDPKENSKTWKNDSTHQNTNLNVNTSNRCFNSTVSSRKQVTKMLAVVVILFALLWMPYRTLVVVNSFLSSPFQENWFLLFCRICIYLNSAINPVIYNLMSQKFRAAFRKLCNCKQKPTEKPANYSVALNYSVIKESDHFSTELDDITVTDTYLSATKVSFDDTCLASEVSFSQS
Galactokinase (Homo sapiens), sequence (P51570 whole entry, looked up): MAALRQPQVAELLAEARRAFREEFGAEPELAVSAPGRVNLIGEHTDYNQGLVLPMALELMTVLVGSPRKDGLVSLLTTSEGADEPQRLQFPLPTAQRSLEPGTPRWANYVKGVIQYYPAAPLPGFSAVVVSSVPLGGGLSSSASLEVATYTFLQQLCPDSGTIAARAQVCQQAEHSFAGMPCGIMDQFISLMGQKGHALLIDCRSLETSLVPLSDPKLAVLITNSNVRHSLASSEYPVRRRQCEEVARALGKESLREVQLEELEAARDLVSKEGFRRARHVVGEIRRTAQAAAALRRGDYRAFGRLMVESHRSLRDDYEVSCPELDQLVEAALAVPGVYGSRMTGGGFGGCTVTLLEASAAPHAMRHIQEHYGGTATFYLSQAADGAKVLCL
Peptidyl-prolyl cis-trans isomerase NIMA-interacting 1 (Homo sapiens), sequence (Q13526 whole entry, looked up): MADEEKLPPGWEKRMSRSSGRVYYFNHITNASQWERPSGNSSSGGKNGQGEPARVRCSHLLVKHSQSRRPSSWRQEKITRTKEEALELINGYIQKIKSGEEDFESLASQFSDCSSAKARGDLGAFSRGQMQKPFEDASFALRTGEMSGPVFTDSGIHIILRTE
Phosphoglycerate kinase, glycosomal (Trypanosoma brucei brucei), sequence (P07378 whole entry, looked up): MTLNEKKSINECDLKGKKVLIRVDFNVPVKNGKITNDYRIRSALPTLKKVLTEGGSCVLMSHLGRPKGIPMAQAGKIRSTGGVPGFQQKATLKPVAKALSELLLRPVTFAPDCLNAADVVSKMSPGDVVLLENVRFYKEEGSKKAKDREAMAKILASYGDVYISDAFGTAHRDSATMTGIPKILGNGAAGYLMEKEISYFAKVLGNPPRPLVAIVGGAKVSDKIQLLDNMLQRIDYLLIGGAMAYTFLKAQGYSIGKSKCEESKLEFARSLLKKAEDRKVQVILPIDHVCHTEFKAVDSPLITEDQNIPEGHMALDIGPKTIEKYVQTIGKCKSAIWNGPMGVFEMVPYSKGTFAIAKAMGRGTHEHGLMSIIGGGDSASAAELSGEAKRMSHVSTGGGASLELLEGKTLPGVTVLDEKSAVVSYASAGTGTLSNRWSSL
phosphoglycerate mutase (Leishmania major), sequence (Q4Q090 1-553): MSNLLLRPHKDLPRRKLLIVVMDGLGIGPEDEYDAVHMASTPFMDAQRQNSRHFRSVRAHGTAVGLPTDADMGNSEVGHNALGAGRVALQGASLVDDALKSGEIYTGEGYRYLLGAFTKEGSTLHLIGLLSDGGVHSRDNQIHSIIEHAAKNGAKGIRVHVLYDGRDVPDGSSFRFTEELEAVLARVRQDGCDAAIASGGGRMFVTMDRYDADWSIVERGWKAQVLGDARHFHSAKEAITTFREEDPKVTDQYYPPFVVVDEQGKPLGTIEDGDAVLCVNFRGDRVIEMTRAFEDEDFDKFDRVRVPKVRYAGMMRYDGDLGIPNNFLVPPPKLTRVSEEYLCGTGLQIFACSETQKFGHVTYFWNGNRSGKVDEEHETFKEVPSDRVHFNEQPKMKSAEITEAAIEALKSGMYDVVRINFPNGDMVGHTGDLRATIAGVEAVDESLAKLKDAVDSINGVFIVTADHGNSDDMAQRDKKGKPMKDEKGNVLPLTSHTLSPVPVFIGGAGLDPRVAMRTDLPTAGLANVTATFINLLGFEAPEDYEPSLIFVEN

As to `N#CCC(=O)NN`, the Potency entry in [1] is “inactive”.
On to `COc1cc(N)c(Cl)cc1C(=O)NC1CCN(Cc2ccccc2)CC1`, for which the Potency result in assay [1] was “inactive”.
In the case of `Cc1ncc(CO)c(C=O)c1O`, the Potency entry in assay [1] is “inactive”.
With `O=C(O)P(=O)(O)O`, in [1], the Potency entry was “inactive”.
Consider `O=C1C(CCS(=O)c2ccccc2)C(=O)N(c2ccccc2)N1c1ccccc1` (stereo unspecified), for which the Potency result in [1] is “inactive”.
With `COc1cc(NS(=O)(=O)c2ccc(N)cc2)ncn1`, in assay [1], the Potency result was “inactive”.
`Cl/C(=C\n1cncn1)c1ccc(Cl)cc1Cl`: the Potency entry in assay [1] is “inactive”.
As to `COc1cc([C@H]2Oc3cc([C@H]4Oc5cc(O)cc(O)c5C(=O)[C@@H]4O)ccc3O[C@@H]2CO)ccc1O`, the Potency entry in assay [1] is “inactive”.
`CCOC(=O)Nc1ccc2c(c1)N(C(=O)CCN1CCOCC1)c1ccccc1S2`: in [1], the Potency result was “inactive”.
As to `CCN(CC)CCOc1ccc2c(c1)C(=O)c1cc(OCCN(CC)CC)ccc1-2`, in assay [1], the Potency entry is “inactive”.
As for `CN1CCC(OC(c2ccccc2)c2ccccc2)CC1`, in assay [1], the Potency result is “inactive”.
For `CCc1oc2ccccc2c1C(=O)c1cc(Br)c(O)c(Br)c1`, in assay [1], the Potency was 31.6 µM (active).
Take `CCN(CC)CCOC(=O)C(Cc1cccc2ccccc12)CC1CCCO1` (stereo unspecified): in [1], the Potency result is “inactive”.
The same measure, in the same setting: as for `O=C(NCCc1c[nH]c2ccccc12)c1cccnc1`, the entry is “inactive”.
As to `CCNC(=O)NCc1cccc(Cl)c1`, the Potency entry in assay [1] was “inactive”.
As for `CC(=O)OCC1=C(C(=O)O)N2C(=O)[C@@H](NC(=O)CSc3ccncc3)[C@H]2SC1`, the activation in [2] is 0.5% (inactive). In addition, the outcome in assay [3] and in assay [4] was inactive.
Turning to `NC(=O)C1(N2CCCCC2)CCN(CCCC(=O)c2ccc(F)cc2)CC1`, the Potency result in [1] is “inactive”.
As for `COc1ccc(C(=O)c2ccccc2O)c(O)c1`, in [1], the Potency result is “inactive”.
As for `NC(N)=NCc1cccc(I)c1`, in assay [2], the activation was -0.0625% (inactive). Moreover, the Potency in assay [5] was 20.6 µM (active). Further, the viability change in assay [5] is 2.28%. Moreover, the compound was called inactive in assay [6], in assay [3], in assay [4], in [7], in [8] and in assay [9]. The compound was classed as inactive in assay [10]. In assay [1], the Potency entry is “inactive”.
